From PubChem BioAssay (NCI)
About 83,000 compounds went through this panel and 20% of them were active in at least one assay; those are over-represented in the sample as a whole.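 The test compound was applied at a single concentration to cells in 96-well plates for 48 hours, and percent growth was recorded.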 Unmarked numbers belong to inactive results. Active and inactive are the calls of the source. The calls were made as follows: active = growth percent below 10; inactive = the rest.

These molecules were tested on MDA-MB-468 breast (assay: NCI-60 one-dose screen, 48 h (100 = growth as untreated, 0 = no growth, -100 = all killed)). Conditions: 10 µM unless noted.
With CCN(CC)Cc1cc(Nc2c3ccccc3nc3cc(Cl)ccc23)ccc1O the growth was -72.4% (active).
With NC(=O)c1c(NC(=O)COC(=O)Cc2ccccc2F)sc2c1CCC2 the growth was 112%.
Work on COc1cc(Cl)cc(-c2nn(-c3cccc(NC(=O)c4cc(C(F)(F)F)cc(C(F)(F)F)c4)c3)cc2-c2ccncc2)c1 yielded a growth of 46.5%.
Molecule CN(C)CCOc1cccc(-c2nc3sccn3c2-c2ccnc(S(C)(=O)=O)n2)c1 has a growth of 92%.
For COc1ccc(CNc2c3ccccc3nc3ccccc23)cc1, the growth was 27.1%.
With CCN1CCN(c2ccc(Nc3cc(-c4cccnc4Nc4c(Cl)c(OC)cc(OC)c4Cl)ncn3)cc2)CC1 the growth was 89.6%.
With N#Cc1ccccc1-c1ccc(CN2C(=O)S/C(=C\c3ccc(Br)cc3)C2=O)cc1 the growth was 112%.
CC1(C)CC2=C3C=C[C@@H]4[C@@]5(C)CCC(=O)C(C)(C)[C@@H]5CC[C@@]4(C)[C@]3(C)CC[C@@]2(C(=O)O)CC1=O showed a growth of 74.2%.
Cc1csc(/N=C(N)/N=C(\N)c2cccc(Br)c2)n1 gave a growth of 79.7%.
For Cc1cc2c(F)c(Oc3ncnc(Nc4ccc(N5C[C@@H](C)N[C@@H](C)C5)cc4)c3C#N)cc(F)c2[nH]1, the growth was -5% (active).
COc1ccc(-c2nc3sccn3c2-c2ccnc(S(C)(=O)=O)n2)cc1 was tested, and the growth was -25.9% (active).
Nc1ccn(C2CC(O)C(CO)O2)c(=O)n1 (stereo not given) gave a growth of 103%.
For Cn1cccc1C(=O)C1C(c2cccc([N+](=O)[O-])c2)C2C3CCCCC3CN2C12C(=O)Nc1ccc(Cl)cc12 (stereo not given), the growth was 32%.
With CO[C@H]1CC(O[C@@H]2/C(C)=C/C[C@@H]3C[C@@H](C[C@]4(C=C[C@H](C)[C@@H](C5CCCCC5)O4)O3)OC(=O)[C@@H]3C=C(C)[C@@H](O)[C@H]4OC/C(=C\C=C\[C@@H]2C)[C@]43O)O[C@@H](C)C1O[C@H]1C[C@H](OC)[C@@H](O)[C@H](C)O1 (stereo not given in full) the growth was -72.5% (active).
For CC/C=C\C[C@H](O)C/C=C1/C(=O)C=C[C@@H]1C/C=C\CCCC(N)=O, the growth was -33.1% (active).
In the case of O=C1C=CC(=O)N1c1cccc2c1CCCC2, the growth is reported as 95.1%.
O=C1/C(=C\c2cn(CC(O)CN3CCCCC3)c3ccccc23)c2ccccc2N1c1c(Cl)cccc1Cl (stereo not given) was tested, and the growth was -93.3% (active).
For O=C1c2cc3c(cc2-c2c1c1ccc(F)cc1c(=O)n2CCCN1CCOCC1)OCO3, the growth was 18.5%.
O=C(NCCCCCCNC(=O)OCc1ccc2c(Cl)cc(Cl)c(O)c2n1)OCc1ccc2c(Cl)cc(Cl)c(O)c2n1 was tested, and the growth was -62.7% (active).
CC/C(=C\c1ccc(N(C)C)cc1)c1nc2ccccc2c(=O)[nH]1 showed a growth of 91.4%.
In the case of Cc1ccc(NC2=C(Cl)C(=O)c3nc(C)ccc3C2=O)c(C)c1, the growth is reported as -70.2% (active).
COc1cc(-c2nc(-c3nc4cc(C(=O)c5ccccc5)ccc4[nH]3)cc3c2[nH]c2ccccc23)cc(OC)c1OC gave a growth of 93%.
In the case of COc1ccc2c(-c3ccc(F)cc3)c(C#N)c(=NC(C)=O)oc2c1, the growth is reported as -8.32% (active).
CCN(CC)c1ccc(/C=N/NC(=O)c2ccc(NS(C)(=O)=O)cc2)cc1 was tested, and the growth was 20.2%.
Cc1c2cnccc2c(C)c2c1c1cc(O)ccc1n2C(C)C showed a growth of 24.3%.
Oc1[nH]c2ccc(Cl)cc2c1/C=c1/ccc2c(c1)N=C(c1cc(F)cc(F)c1)N=2 showed a growth of 53%.
With COc1cc(Nc2ncc(F)c(Nc3ccc4c(n3)N(COP(=O)(O)O)C(=O)C(C)(C)O4)n2)cc(OC)c1OC the growth was 6.8% (active).
In the case of Nc1n[nH]c2ccc([C@@H]3Nc4c(F)cc5[nH]ncc5c4[C@H]4C5CCC(C5)[C@@H]34)cc12 (stereo not given in full), the growth is reported as -4.88% (active).
In the case of COc1ccc(/C(=C2\O[C@@H]([C@H]3COC(C)(C)O3)[C@H]3OC(C)(C)O[C@@H]23)c2cc(OC)c(OC)c(OC)c2)cc1O, the growth is reported as 96.4%.
Oc1ccc(Cc2ccc(O)c(C3CC(c4ccc(Cl)cc4)=NN3)c2)cc1C1CC(c2ccc(Cl)cc2)=NN1 (stereo not given) gave a growth of 23.3%.
CCCCNC(=O)Oc1ccc(/C(=C(/C)Cc2ccc(OC)cc2)c2ccc(OCCN3CCCCC3)cc2)cc1 gave a growth of 60.1%.
Cc1ccc2nc(Cl)c(-c3nc4ccccc4o3)cc2c1 showed a growth of 100%.
In the case of COc1cc(C(=O)/C=C/c2cc(C(=O)c3cc(OC)c(OC)c(OC)c3)ccc2OC)ccc1N, the growth is reported as -44.7% (active).
In the case of CCN(CC)S(=O)(=O)c1cccc([N+](=O)[O-])c1, the growth is reported as 91.4%.
Cc1ccc(C(=O)N/N=C/c2ccc3c(c2)OCO3)cc1 was tested, and the growth was 101%.
C[C@@H]1C[C@H]2C(=O)O[C@@H](C)C(NC(=O)[C@H](Cc3cc(F)cc(F)c3)NC(=O)Nc3ccc(C4CC4)cc3F)C(=O)N3CCC[C@H]3C(=O)N3CCCC[C@H]3C(=O)N[C@@H](CO)C(=O)N2C1 (stereo not given in full) was tested, and the growth was -18.1% (active).
COc1cc(OC)c(/C=C/S(=O)(=O)Cc2ccc(OC)c(NC(=O)CCC(=O)NO)c2)c(OC)c1 was tested, and the growth was 40.4%.
For Oc1c(Br)c(Br)c(O)c(Br)c1Br, the growth was 102%.
With CC(C)(C)CC(C)(C)n1nnnc1C(Nc1ccccc1)c1cc2cccc3ccc4cccc1c4c32 (stereo not given) the growth was 86.5%.
With CN1CCN(c2ccc(Nc3nc(NCCCNS(=O)(=O)c4cccc5ccccc45)c4sccc4n3)cc2)CC1 the growth was -70.5% (active).
